Where “and” joins values, the source holds several entries; their conditions need not be identical. Equal entries are not always repeated. Results filed as inconclusive are left out. The source holds several records for some structures; these can differ, active in one and inactive in another. Calls of active or inactive are those of the source. Calls come from the whole dose curve; as a rule, active = well fitted activation curve with a large enough effect in the repeat runs; inconclusive = weak or mixed curves; inactive = flat fitted curve, though single readings scatter.
% is set by controls: 0 for no effect and ±100 for the full control effect.

The first test is described as follows: A CellTox Green Cytotoxicity Assay to monitor cytotoxicity in HEK293 cells - 32 hour (AID 1224881). Note: nearly all actives have a fitted effect of over 40% in size. The conditions noted are these: CellTox Green fluorescence; series mostly up to 35.3 µM; cytotoxicity increase: at the top concentration. In outline:
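Dead-cell fluorescence measured kinetically: asymmetric cyanine dye, HEK293, 600 cells/well, 5 h settle, 23 nL cpd/DMSO, 37 C, reads 0–40 h every 8 h.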
Regarding `CN1C(=O)N(C)C(O)C1O` (stereo not drawn), the “cytotoxicity increase” value was 1.48% [at 76.8 µM] (inactive).

Turning to `CC(C)NC(=O)NC(C)C`, the “cytotoxicity increase” value is -8.27% [at 76.8 µM] (inactive).

Regarding `Brc1c(NC2=NCCN2)ccc2nccnc12`, the “cytotoxicity increase” value was -13.9% (inactive).

Take `CN(C(=O)c1c(O)c2ccccc2n(C)c1=O)c1ccccc1`: the “cytotoxicity increase” value was -4.93% (inactive).

For the compound `CC(C)NCCCC1(C(N)=O)c2ccccc2-c2ccccc21`, the “cytotoxicity increase” value is -8.87% (inactive).

For `C=C(C)C(=O)OCCCCCCCC(C)C`, the “cytotoxicity increase” value was 4% [at 76.8 µM] (inactive).

For `CC(NC(CCc1ccccc1)C(=O)O)C(=O)N1C(=O)N(C)CC1C(=O)O` (stereo not drawn), the “cytotoxicity increase” value is -6.84% (inactive).

Consider `CCOC(=O)[C@H](CCc1ccccc1)N[C@@H](C)C(=O)N1[C@H](C(=O)O)C[C@@H]2CCC[C@@H]21`, for which the “cytotoxicity increase” value was 0.0518% (inactive).

With `O=Cc1cccc([N+](=O)[O-])c1`, the “cytotoxicity increase” value was -0.672% [at 76.8 µM] (inactive).

In the case of `CC/C=C\CC/C=C/C(OCC)OCC`, the “cytotoxicity increase” value was -2.57% [at 76.8 µM] (inactive).

Take `CCCCCSCCCCC`: the “cytotoxicity increase” value is -13.8% [at 76.8 µM] (inactive).

Consider `CCOC(=O)CC(C)=O`, for which the “cytotoxicity increase” value is -0.428% [at 76.8 µM] (inactive).

`Cn1cc(S(C)=O)c(=O)c2ccc(F)cc21` (stereo not drawn): the “cytotoxicity increase” value was -12.6% (inactive).

Consider `CC(C)CCCC(C)N` (stereo not drawn), for which the “cytotoxicity increase” value is -9.15% (inactive).

Turning to `COC(=O)c1ccc(C)cc1C1=NC(C)(C(C)C)C(=O)N1` (stereo not drawn), the “cytotoxicity increase” value is 14% [at 76.8 µM] (inactive).

On to `CC(C)(O)C(=O)c1ccccc1`, for which the “cytotoxicity increase” value is 8.85% [at 76.8 µM] (inactive).

Regarding `N#Cc1ccc(C2CCCc3cncn32)cc1` (stereo not drawn), the “cytotoxicity increase” value is -8.03% (inactive).

`C[C@@H]1CCN(C(=O)[C@H](CCCN=C(N)N)NS(=O)(=O)c2cccc3c2NC[C@H](C)C3)[C@@H](C(=O)O)C1`: the “cytotoxicity increase” value is -10.5% (inactive).

The nature of a further test: A CellTox Green Cytotoxicity Assay to monitor cytotoxicity in HepG2 cells - 0 hour (AID 1224882). Note: nearly all actives have a fitted effect of over 35% in size. Note: potency is the fitted concentration of half-maximal effect. The conditions noted are these: CellTox Green fluorescence; series mostly up to 76.8 µM; cytotoxicity: at the top concentration. The method, boiled down: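 First, HepG2 cells (600/well) mixed with reagent were plated; second, after 5 h at 37 C they received compounds via pintool; third, fluorescence was measured at 0 h through 40 h at 8 h intervals.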
Take `NC(CSCC(=O)O)C(=O)O` (stereo not drawn): the “cytotoxicity” value was -14.9% [at 35.3 µM] (inactive).

As to `O=C(O)CNC(=O)c1ccc([N+](=O)[O-])cc1`, the “cytotoxicity” value is -0.772% (inactive).

With `N=C(N)c1ccc(OCCCOc2ccc(C(=N)N)cc2)cc1`, the “cytotoxicity” value is -8.42% [at 35.3 µM] (inactive).

As for `CCCCCCCCCCCCCCCCC`, the “cytotoxicity” value is -1.86% (inactive).

On to `CN(C)CCCNCCCN(C)C`, for which the “cytotoxicity” value was 1.02% (inactive).

Turning to `COc1ccc2c(c1)c(CC(=O)OCC(=O)O)c(C)n2C(=O)c1ccc(Cl)cc1`, the “cytotoxicity” value is -4.48% [at 35.3 µM] (inactive).

With `CCCCOCCOCCOCCCC`, the “cytotoxicity” value is -3.43% (inactive).

Take `COC(C)(C)CCCC(C)CC=O` (stereo not drawn): the “cytotoxicity” value was -1.58% (inactive).

`CCCN1CCCC[C@H]1C(=O)Nc1c(C)cccc1C`: the “cytotoxicity” value is -14.5% [at 35.3 µM] (inactive).

For the compound `O=C(O)CCCl`, the “cytotoxicity” value is -6.66% (inactive).

For `COc1nc(N)nc2c1ncn2[C@@H]1O[C@H](CO)[C@@H](O)[C@@H]1O`, the “cytotoxicity” value was -0.944% [at 35.3 µM] (inactive).

Consider `C1OCOCO1`, for which the “cytotoxicity” value was -1.8% (inactive).

`Cc1cc2c(cc1S(N)(=O)=O)S(=O)(=O)CCC2`: the “cytotoxicity” value was 4.41% [at 35.3 µM] (inactive).

With `O=c1n(CCO)c(=O)n(CCO)c(=O)n1CCO`, the Potency entry is “inactive and 43.6 µM (active)”.

As for `CCCCCCCCCCCCN(CCCCCCCCCCCC)CCCCCCCCCCCC`, the “cytotoxicity” value is 4.1% (inactive).

As for `CCS(=O)(=O)c1ccc(OC)c(C(=O)OC)c1`, the “cytotoxicity” value is -11.3% [at 35.3 µM] (inactive).

As for `N=C(N)c1ccccc1`, the “cytotoxicity” value is 2.31% (inactive).

`CN1C(=O)N(C)C(O)C1O` (stereo not drawn): the “cytotoxicity” value is -5.27% (inactive).

In the case of `CC(C)NC(=O)NC(C)C`, the “cytotoxicity” value is -0.172% (inactive).

For `Brc1c(NC2=NCCN2)ccc2nccnc12`, the “cytotoxicity” value was -3.91% [at 35.3 µM] (inactive).

With `CN(C(=O)c1c(O)c2ccccc2n(C)c1=O)c1ccccc1`, the “cytotoxicity” value is 1.27% [at 35.3 µM] (inactive).

As to `CC(C)NCCCC1(C(N)=O)c2ccccc2-c2ccccc21`, the “cytotoxicity” value was -7.22% [at 35.3 µM] (inactive).

With `C=C(C)C(=O)OCCCCCCCC(C)C`, the “cytotoxicity” value is 0.564% (inactive).

Take `CC(NC(CCc1ccccc1)C(=O)O)C(=O)N1C(=O)N(C)CC1C(=O)O` (stereo not drawn): the “cytotoxicity” value was -2.75% [at 35.3 µM] (inactive).

As for `CCOC(=O)[C@H](CCc1ccccc1)N[C@@H](C)C(=O)N1[C@H](C(=O)O)C[C@@H]2CCC[C@@H]21`, the “cytotoxicity” value was 2.45% [at 35.3 µM] (inactive).

Consider `O=Cc1cccc([N+](=O)[O-])c1`, for which the “cytotoxicity” value is -5.6% (inactive).

`CC/C=C\CC/C=C/C(OCC)OCC`: the “cytotoxicity” value is -4.96% (inactive).

As to `CCCCCSCCCCC`, the “cytotoxicity” value is 3.12% (inactive).

For `CCOC(=O)CC(C)=O`, the “cytotoxicity” value was 1.29% (inactive).

For the compound `Cn1cc(S(C)=O)c(=O)c2ccc(F)cc21` (stereo not drawn), the “cytotoxicity” value is 2.83% [at 35.3 µM] (inactive).

Regarding `CC(C)CCCC(C)N` (stereo not drawn), the “cytotoxicity” value was -14.4% [at 35.3 µM] (inactive).

For the compound `COC(=O)c1ccc(C)cc1C1=NC(C)(C(C)C)C(=O)N1` (stereo not drawn), the “cytotoxicity” value is 2.89% (inactive).

`CC(C)(O)C(=O)c1ccccc1`: the “cytotoxicity” value is -3.19% (inactive).

On to `N#Cc1ccc(C2CCCc3cncn32)cc1` (stereo not drawn), for which the “cytotoxicity” value is -3.84% [at 35.3 µM] (inactive).

On to `C[C@@H]1CCN(C(=O)[C@H](CCCN=C(N)N)NS(=O)(=O)c2cccc3c2NC[C@H](C)C3)[C@@H](C(=O)O)C1`, for which the “cytotoxicity” value is -8.01% [at 35.3 µM] (inactive).

The values above are taken from PubChem BioAssay (Tox21).
